According to ChEMBL document CHEMBL2218924, “A broad activity screen in support of a chemogenomic map for kinase signalling research and drug discovery” (Biochem J, 2013):

How the values were obtained:
[1] = biological target: Protein kinase C eta type (Homo sapiens) (UniProt P24723); details: at 1 µM
[2] = biological target: Protein kinase C eta type (Homo sapiens) (UniProt P24723); details: at 10 µM
[3] = biological target: Protein kinase C theta type (Homo sapiens) (UniProt Q04759); details: at 1 µM
[4] = biological target: Protein kinase C theta type (Homo sapiens) (UniProt Q04759); details: at 10 µM
[5] = biological target: T1, Protein kinase C iota type (Homo sapiens) (UniProt P41743); details: at 1 µM
T1 sequence (whole entry): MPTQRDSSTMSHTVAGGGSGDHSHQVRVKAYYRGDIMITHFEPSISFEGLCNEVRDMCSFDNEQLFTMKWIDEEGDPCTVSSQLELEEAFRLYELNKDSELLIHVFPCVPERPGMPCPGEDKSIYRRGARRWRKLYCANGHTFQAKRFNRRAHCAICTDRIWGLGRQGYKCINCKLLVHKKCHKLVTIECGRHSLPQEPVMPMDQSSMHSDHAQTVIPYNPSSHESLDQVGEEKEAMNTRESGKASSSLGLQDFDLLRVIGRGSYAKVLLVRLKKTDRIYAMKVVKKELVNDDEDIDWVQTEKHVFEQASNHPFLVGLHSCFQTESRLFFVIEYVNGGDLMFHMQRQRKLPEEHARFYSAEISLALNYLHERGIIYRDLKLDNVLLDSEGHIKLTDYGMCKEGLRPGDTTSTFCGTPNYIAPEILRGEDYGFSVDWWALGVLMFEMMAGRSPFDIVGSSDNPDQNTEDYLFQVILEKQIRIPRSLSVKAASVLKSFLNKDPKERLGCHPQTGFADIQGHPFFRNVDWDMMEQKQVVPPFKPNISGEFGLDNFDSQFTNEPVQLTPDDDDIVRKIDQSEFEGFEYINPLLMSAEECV

[6] = biological target: T1, Protein kinase C iota type (Homo sapiens); details: at 10 µM
[7] = biological target: T2, Serine/threonine-protein kinase D1 (Homo sapiens) (UniProt Q15139); details: at 1 µM
T2 sequence (whole entry): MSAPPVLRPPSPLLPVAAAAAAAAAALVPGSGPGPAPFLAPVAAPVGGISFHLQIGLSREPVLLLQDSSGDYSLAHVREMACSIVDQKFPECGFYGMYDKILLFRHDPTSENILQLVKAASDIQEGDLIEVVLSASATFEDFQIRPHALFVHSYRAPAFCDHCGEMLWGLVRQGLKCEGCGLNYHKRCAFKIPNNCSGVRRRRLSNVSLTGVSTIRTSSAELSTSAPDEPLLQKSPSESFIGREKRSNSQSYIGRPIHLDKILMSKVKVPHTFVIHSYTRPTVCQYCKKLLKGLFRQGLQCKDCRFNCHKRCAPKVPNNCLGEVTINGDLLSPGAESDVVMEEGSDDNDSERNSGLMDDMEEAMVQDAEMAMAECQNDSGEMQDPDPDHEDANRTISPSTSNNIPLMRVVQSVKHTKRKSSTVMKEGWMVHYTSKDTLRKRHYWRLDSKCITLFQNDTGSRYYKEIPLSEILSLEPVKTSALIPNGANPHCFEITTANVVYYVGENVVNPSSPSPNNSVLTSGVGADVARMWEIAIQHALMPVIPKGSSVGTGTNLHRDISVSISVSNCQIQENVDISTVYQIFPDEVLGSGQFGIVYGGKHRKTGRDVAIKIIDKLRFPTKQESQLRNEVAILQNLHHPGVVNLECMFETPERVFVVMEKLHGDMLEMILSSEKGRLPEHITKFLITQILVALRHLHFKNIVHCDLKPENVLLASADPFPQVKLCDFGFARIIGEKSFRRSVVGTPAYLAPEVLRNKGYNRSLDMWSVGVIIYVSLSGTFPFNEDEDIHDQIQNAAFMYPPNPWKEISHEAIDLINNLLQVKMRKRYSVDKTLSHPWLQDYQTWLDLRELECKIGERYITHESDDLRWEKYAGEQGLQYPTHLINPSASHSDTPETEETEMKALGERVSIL

[8] = biological target: T2, Serine/threonine-protein kinase D1 (Homo sapiens); details: at 10 µM
[9] = biological target: T3, Serine/threonine-protein kinase D2 (Homo sapiens) (UniProt Q9BZL6); details: at 1 µM
T3 sequence (whole entry): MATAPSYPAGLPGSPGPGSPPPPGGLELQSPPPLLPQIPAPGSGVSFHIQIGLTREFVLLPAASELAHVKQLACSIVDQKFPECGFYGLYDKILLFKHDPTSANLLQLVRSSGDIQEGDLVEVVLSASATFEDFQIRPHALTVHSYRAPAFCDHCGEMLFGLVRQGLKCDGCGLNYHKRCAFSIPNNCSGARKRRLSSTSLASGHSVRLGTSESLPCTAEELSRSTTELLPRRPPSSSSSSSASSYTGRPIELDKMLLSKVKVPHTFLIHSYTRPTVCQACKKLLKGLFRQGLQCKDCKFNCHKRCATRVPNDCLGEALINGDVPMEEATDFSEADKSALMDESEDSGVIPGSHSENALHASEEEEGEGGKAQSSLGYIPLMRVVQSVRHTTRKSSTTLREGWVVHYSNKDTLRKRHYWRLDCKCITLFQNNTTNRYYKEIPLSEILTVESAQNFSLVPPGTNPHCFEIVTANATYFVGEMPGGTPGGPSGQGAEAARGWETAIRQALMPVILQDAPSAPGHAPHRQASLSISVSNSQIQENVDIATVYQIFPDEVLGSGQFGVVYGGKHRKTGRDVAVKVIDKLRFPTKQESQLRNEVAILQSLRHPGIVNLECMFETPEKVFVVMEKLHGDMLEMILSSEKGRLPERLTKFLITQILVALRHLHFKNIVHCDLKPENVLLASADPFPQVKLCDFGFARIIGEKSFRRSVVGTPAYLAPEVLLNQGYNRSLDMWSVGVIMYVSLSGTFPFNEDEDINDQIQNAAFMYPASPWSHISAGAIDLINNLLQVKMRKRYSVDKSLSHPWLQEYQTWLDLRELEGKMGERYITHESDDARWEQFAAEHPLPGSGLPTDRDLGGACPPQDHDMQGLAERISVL

[10] = biological target: T3, Serine/threonine-protein kinase D2 (Homo sapiens); details: at 10 µM

Chain of Protein kinase C theta type (Homo sapiens) (Q04759 whole entry, looked up): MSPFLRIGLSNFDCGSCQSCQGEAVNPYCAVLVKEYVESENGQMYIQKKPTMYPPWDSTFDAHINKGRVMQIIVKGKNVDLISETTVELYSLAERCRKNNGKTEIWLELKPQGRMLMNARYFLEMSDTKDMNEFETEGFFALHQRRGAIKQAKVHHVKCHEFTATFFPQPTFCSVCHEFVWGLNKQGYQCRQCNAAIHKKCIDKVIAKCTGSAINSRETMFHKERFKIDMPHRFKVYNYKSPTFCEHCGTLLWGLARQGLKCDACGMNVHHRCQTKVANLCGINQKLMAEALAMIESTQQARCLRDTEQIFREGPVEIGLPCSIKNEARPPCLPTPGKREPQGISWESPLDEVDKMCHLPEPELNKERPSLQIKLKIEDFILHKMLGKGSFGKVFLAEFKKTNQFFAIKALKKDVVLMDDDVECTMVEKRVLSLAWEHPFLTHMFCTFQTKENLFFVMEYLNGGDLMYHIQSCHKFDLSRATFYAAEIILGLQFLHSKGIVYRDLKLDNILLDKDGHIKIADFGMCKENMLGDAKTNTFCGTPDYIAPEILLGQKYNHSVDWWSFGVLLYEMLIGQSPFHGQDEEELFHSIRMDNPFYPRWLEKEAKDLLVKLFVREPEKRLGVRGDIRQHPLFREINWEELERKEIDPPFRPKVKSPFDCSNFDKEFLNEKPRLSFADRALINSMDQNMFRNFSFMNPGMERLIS
Chain of Protein kinase C eta type (Homo sapiens) (P24723 whole entry): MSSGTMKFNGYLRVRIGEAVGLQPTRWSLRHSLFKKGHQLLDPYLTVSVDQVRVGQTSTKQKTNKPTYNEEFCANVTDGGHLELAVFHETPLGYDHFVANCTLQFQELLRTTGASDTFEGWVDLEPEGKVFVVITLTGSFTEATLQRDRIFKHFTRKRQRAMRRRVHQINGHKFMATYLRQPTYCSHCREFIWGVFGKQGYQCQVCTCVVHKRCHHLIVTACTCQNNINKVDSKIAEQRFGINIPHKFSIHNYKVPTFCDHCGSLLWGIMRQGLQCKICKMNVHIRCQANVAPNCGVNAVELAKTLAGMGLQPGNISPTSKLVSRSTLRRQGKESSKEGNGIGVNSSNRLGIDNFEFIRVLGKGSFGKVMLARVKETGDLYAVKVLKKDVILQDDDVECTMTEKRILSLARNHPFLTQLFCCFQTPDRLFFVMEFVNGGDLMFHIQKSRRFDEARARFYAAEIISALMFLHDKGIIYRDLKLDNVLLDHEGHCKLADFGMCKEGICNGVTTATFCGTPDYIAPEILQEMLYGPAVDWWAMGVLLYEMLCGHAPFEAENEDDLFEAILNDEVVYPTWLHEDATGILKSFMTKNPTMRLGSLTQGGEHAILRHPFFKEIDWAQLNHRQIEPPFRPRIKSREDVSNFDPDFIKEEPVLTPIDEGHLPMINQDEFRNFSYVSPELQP

SMILES | residual activity [1] [%] | residual activity [2] [%] | residual activity [3] [%] | residual activity [4] [%] | residual activity [5] | residual activity [6] [%] | residual activity [7] [%] | residual activity [8] [%] | residual activity [9] [%] | residual activity [10] [%]
Cn1cc(/C=C2\C(=O)Nc3ccc(S(N)(=O)=O)cc32)c2ccccc21 | 96 | 98 | 84 | 49 | 110% (inactive) | 87 | 84 | 59 | 103 | 103
CCOc1cc2ncnc(Nc3cccc(Br)c3)c2cc1OCC | 82 | 88 | 116 | 106 | 87% (inactive) | 95 | 101 | 54 | 104 | 113
Cn1cnc2cc3c(Nc4cccc(Br)c4)ncnc3cc21 | 93 | 91 | 99 | 100 | 103% (inactive) | 76 | 94 | 82 | 97 | 116
CN(C)c1ccc(/C=C2\C(=O)Nc3ccccc32)cc1 | 102 | 93 | 117 | 85 | 92% (inactive) | 78 | 96 | 81 | 103 | 114
N#CCCc1ccc2c(c1)-c1[nH]c3ccc([N+](=O)[O-])cc3c1CC(=O)N2 |  |  |  |  |  | 67 |  | 76 |  | 
Nc1cccc(-c2cc3c(Oc4cccc(O)c4)ncnc3[nH]2)c1 | 83 | 64 | 88 | 57 |  | 99 | 80 | 51 | 99 | 54
Cc1ccc(S(=O)(=O)/C=C/C#N)cc1 | 80 | 90 | 97 | 77 | 109% (inactive) | 100 | 98 | 84 | 108 | 102
CC(=O)c1ccc(N2CCOCC2)cc1O | 92 | 84 | 109 | 102 | 84% (inactive) | 106 | 92 | 95 | 93 | 109
O=Nc1c(-c2c(O)[nH]c3ccccc23)[nH]c2ccccc12 | 91 | 83 | 81 | 55 | 96% (inactive) | 105 | 113 | 65 | 109 | 98
O=C1Nc2ccccc2/C1=C1/Nc2ccccc2/C1=N\OCCC(O)CO (stereo unspecified) |  |  | 66 | 29 | 113% (inactive) |  | 73 | 32 | 101 | 76
Nc1nc(Nc2ccc(S(N)(=O)=O)cc2)nn1C(=S)Nc1c(F)cccc1F | 30 | 4 | 10 | 2 |  | 80 | 2 | 4 | 45 | 6
Cc1cc2ncc(-c3ccccc3)nc2cc1C | 107 | 84 | 110 | 102 | 83% (inactive) | 78 |  |  | 104 | 110
Cc1nc(-c2ccccc2)c(-c2ccncc2)o1 | 101 | 90 | 107 | 103 | 108% (inactive) | 103 | 113 | 80 | 103 | 94
O=C(Nc1cccc(Nc2cc(Nc3cccc(C(F)(F)F)c3)ncn2)c1)C1CC1 | 117 | 87 |  | 80 | 97% (inactive) | 111 | 99 | 88 | 107 | 110
Cc1cccc(-c2[nH]c(C(C)(C)C)nc2-c2ccc3c(c2)OCO3)n1 | 84 | 80 | 96 | 95 | 85% (inactive) | 76 |  | 72 | 103 | 106
COc1ccc(S(=O)(=O)N(CCO)c2ccccc2CN(C)C/C=C/c2ccc(Cl)cc2)cc1 | 78 | 89 | 89 | 93 | 117% (inactive) | 110 | 83 | 77 | 102 | 99
O=C1NC(=O)/C(=C\c2ccc3nccnc3c2)S1 | 103 | 78 | 102 | 81 | 89% (inactive) | 88 | 103 | 88 | 108 | 96
COc1cc2ncnc(Nc3ccc(Oc4ccccc4)cc3)c2cc1OC | 98 | 83 | 108 | 112 | 90% (inactive) | 76 | 95 | 103 | 106 | 106
N#CC(C#N)=C(N)/C(C#N)=C/c1ccc(O)cc1 | 118 | 81 |  |  | 81% (inactive) | 75 | 93 |  |  | 

SMILES | residual activity [1] [%] | residual activity [2] [%] | residual activity [3] [%] | residual activity [4] [%] | residual activity [5] | residual activity [6] [%] | residual activity [7] [%] | residual activity [8] [%] | residual activity [9] [%] | residual activity [10] [%]
O=C1Nc2ccc(Br)cc2/C1=C\c1cc2c([nH]1)CCCC2 | 102 | 73 | 100 | 99 | 84% (inactive) | 78 |  |  |  | 106
CN(C)CCCn1cc(C2=C(c3c[nH]c4ccccc34)C(=O)NC2=O)c2ccccc21 |  |  |  |  | 74% (inactive) | 47 | 108 | 43 |  | 82
O=C1NC(=O)c2c1c1c3ccccc3[nH]c1c1[nH]c3cc(Br)ccc3c21 | 72 | 89 | 80 | 91 | 102% (inactive) |  | 111 | 72 | 103 | 90
Cn1nc2c3c(cccc31)C(=O)c1ccccc1-2 | 88 | 89 | 97 | 86 | 105% (inactive) | 105 | 61 | 54 | 108 | 92
CCN(CC)C(=O)c1ccc(Nc2nc(OCC3CCCCC3)c3nc[nH]c3n2)cc1 |  | 55 | 78 | 39 | 99% (inactive) | 103 | 72 | 23 | 93 | 51
c1ccc2c(-c3ccncc3)c[nH]c2c1 | 64 | 17 | 88 | 70 | 89% (inactive) | 67 | 87 | 69 | 104 | 106
COc1cc2ncc(-c3ccccc3)nc2cc1OC |  |  |  |  |  | 68 |  |  | 96 | 99
Oc1n[nH]c2nnc(-c3c(-c4ccccc4)nn4ccccc34)cc12 | 78 | 89 | 81 | 75 | 104% (inactive) | 103 | 89 | 71 | 104 | 98
CC(=O)O/N=C1\C(=C2\C(=O)Nc3cc(Br)ccc32)Nc2ccccc21 | 101 | 106 | 97 | 96 | 104% (inactive) | 103 | 85 |  | 104 | 102
C[C@@H](N)[C@H]1CC[C@H](C(=O)Nc2ccncc2)CC1 | 26 | 5 | 63 | 17 | 101% (inactive) | 93 | 100 |  |  | 112
CO[C@@H]1[C@H](N(C)C(=O)c2ccccc2)C[C@H]2O[C@]1(C)n1c3ccccc3c3c4c(c5c6ccccc6n2c5c31)C(=O)NC4 | 84 | 29 | 15 | 11 | 79% (inactive) | 85 | 85 |  | 101 | 92
COc1cc2ncnc(Nc3ccc(NC(=O)c4ccccc4)cc3)c2cc1OC | 137 | 95 |  | 101 | 101% (inactive) | 66 |  | 88 | 100 | 106
Ic1cccc(CSc2nnc(-c3ccncc3)o2)c1 | 59 | 62 | 68 | 58 | 109% (inactive) | 107 | 72 | 71 | 97 | 98
Cc1cc(Nc2nc(-c3ccccc3)nc3ccccc23)n[nH]1 |  |  | 64 | 26 | 112% (inactive) | 107 |  |  | 110 | 104
N#Cc1cnc2cnc(NCc3cccnc3)cc2c1Nc1ccc(F)c(Cl)c1 | 85 | 83 | 4 | 5 |  |  | 80 | 39 | 101 | 91
CO[C@H]1C[C@@H]2CC[C@@H](C)[C@@](O)(O2)C(=O)C(=O)N2CCCC[C@H]2C(=O)O[C@H]([C@H](C)C[C@@H]2CC[C@@H](O)[C@H](OC)C2)CC(=O)[C@H](C)/C=C(\C)[C@@H](O)[C@@H](OC)C(=O)[C@H](C)C[C@H](C)/C=C/C=C/C=C/1C | 93 | 76 | 94 | 113 | 89% (inactive) | 77 | 93 | 97 | 102 | 107
Oc1ccc(-c2nc(-c3ccc(F)cc3)c(-c3ccncc3)[nH]2)cc1 | 100 | 70 | 101 | 75 | 109% (inactive) | 105 | 94 | 36 | 102 | 81
COc1ccc(OC)c2c(=S)c3ccccc3[nH]c12 | 77 | 63 | 81 | 89 | 109% (inactive) | 80 | 96 | 73 | 108 | 84
c1ccc(-c2n[nH]c3c2oc2ccccc23)cc1 | 91 | 85 | 98 | 96 | 90% (inactive) | 79 |  | 72 |  | 
